Measurements as given in PubChem BioAssay (Tox21).
Results filed as inconclusive are left out. Calls of active or inactive are those of the source. Unless noted, calls come from the whole dose curve; as a rule, active = well fitted curve in the direction sought with a large enough effect in the repeat runs; inconclusive = weak or mixed curves; inactive = no such curve, though single readings can be large; an effect the other way counts as inactive or inconclusive.

Assays:
[1] = qHTS assay to test for compound auto fluorescence at 535 nm (green) in HEK293 cells (AID 720680)
[2] = qHTS assay to test for compound auto fluorescence at 460 nm (blue) in HEK293 cell free culture (AID 720681)
Summary of the method: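 Compounds were added to cell-free DMEM with 10% FBS and fluorescence read directly. The blue channel used 405 nm excitation and 460 nm emission, with triamterene as the reference fluorophore.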

[3] = qHTS assay to test for compound auto fluorescence at 535 nm (green) in HEK293 cell free culture (AID 720682)
Summary of the method: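 Using fluorescein as calibrant, autofluorescence was quantified at 485/535 nm in cell-free DMEM containing 10% FBS after pintool addition of compound or vehicle.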

[4] = qHTS assay to test for compound auto fluorescence at 590 nm (red) in HEK293 cell free culture (AID 720683)
Summary of the method: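 Cell-free wells of DMEM with 10% FBS received compound, and intrinsic fluorescence was read at excitation/emission 540/590 nm. Values expressed as equivalence to Rose Bengal sodium.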

[5] = qHTS assay to test for compound auto fluorescence at 590 nm (red) in HepG2 cell free culture (AID 720684)
Summary of the method: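 Compound was pinned into wells holding MEM with 10% FBS and no cells, and red fluorescence was read at Ex/Em 540/590 nm. Signal is expressed as auto fluorescence equivalency relative to Rose Bengal sodium.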

[6] = qHTS assay to test for compound auto fluorescence at 460 nm (blue) in HepG2 cell free culture (AID 720685)
Summary of the method: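 Compound (23 nL) or DMSO pinned into cell-free MEM with 10% FBS; blue fluorescence read at 405/460 nm excitation/emission, expressed as auto-fluorescence equivalency to triamterene.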

[7] = qHTS assay to test for compound auto fluorescence at 535 nm (green) in HepG2 cell free culture (AID 720686)
[8] = qHTS assay to test for compound auto fluorescence at 460 nm (blue) in HepG2 cells (AID 720687)
Summary of the method: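 HepG2 cells in MEM with 10% FBS, attached overnight at 37 C, were exposed to compound or DMSO for 1 hr at 37 C, 5% CO2. Blue fluorescence was read at 405/460 nm, with triamterene as reference fluorophore.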

[9] = target: Glucocorticoid receptor (Homo sapiens) (UniProt P04150); experiment: qHTS assay to identify small molecule agonists of the glucocorticoid receptor (GR) signaling pathway (AID 720691; active = well fitted activation curve with a large enough effect in the signal ratio in the repeat runs, not every such curve was filed as active; the % refers to the signal ratio)
Summary of the method: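 GR-bla HeLa cells carrying a GRE-driven beta-lactamase reporter, exposed to compounds for 18 h at 37 C. Reporter activation read as fluorescence after 2 h with LiveBLAzer B/G FRET substrate at room temperature.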

[10] = target: Glucocorticoid receptor (Homo sapiens) (UniProt P04150); experiment: qHTS assay to identify small molecule antagonists of the glucocorticoid receptor (GR) signaling pathway (AID 720692; active = well fitted inhibition curve with a large enough effect in the signal ratio in the repeat runs, not every such curve was filed as active; the % refers to the signal ratio)
Summary of the method: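 GR-bla HeLa cells carrying a GRE-driven beta-lactamase reporter received compound after 4 h plating, then dexamethasone (5 nM final). After 18 h at 37C, the FRET substrate was loaded for 2 h at room temperature and fluorescence read.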

[11] = qHTS assay to identify small molecule antagonists of the glucocorticoid receptor (GR) signaling pathway - cell viability counter screen (AID 720693); note: nearly all actives have a fitted effect of over 55% in size
[12] = qHTS assay for identifying genotoxic compounds that show differential cytotoxicity against isogenic chicken DT40 cell lines with known DNA damage response pathways - wild type cell line (AID 743012); note: nearly all actives have a fitted effect of over 60% in size
Summary of the method: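 Wild-type DT40 cells (300/well) exposed to compounds for 40 hours at 37 C/5% CO2. Viability read by CellTiter-Glo luminescence after 30 min at room temperature.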

[13] = qHTS assay for identifying genotoxic compounds that show differential cytotoxicity against isogenic chicken DT40 cell lines with known DNA damage response pathways - Rev3 mutant cell line (AID 743014); note: nearly all actives have a fitted effect of over 55% in size
[14] = qHTS assay for identifying genotoxic compounds that show differential cytotoxicity against isogenic chicken DT40 cell lines with known DNA damage response pathways - Rad54/Ku70 mutant cell line (AID 743015); note: nearly all actives have a fitted effect of over 60% in size
[15] = qHTS assay to identify small molecule antagonists of the androgen receptor (AR) signaling pathway - cell viability counter screen (AID 743033; note: nearly all actives have a fitted effect of over 45% in size)
[16] = qHTS assay to identify small molecule antagonists of the androgen receptor (AR) signaling pathway using the MDA cell line - cell viability counter screen (AID 743041; note: nearly all actives have a fitted effect of over 45% in size)
Summary of the method: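 MDA-kb2 AR-luc cells (MMTV-luciferase, AR/GR responsive) treated with compounds plus R1881 agonist for 16 h at 37C. CellTiter-Fluor added at 15.5 h; fluorescence read after 30 min in the same wells.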

[17] = target: Androgen receptor (Homo sapiens) (UniProt P10275); experiment: qHTS assay to identify small molecule antagonists of the androgen receptor (AR) signaling pathway (AID 743035; active = well fitted inhibition curve with a large enough effect in the signal ratio in the repeat runs, not every such curve was filed as active; the % refers to the signal ratio)
Summary of the method: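 HEK293 cells stably carrying UAS-beta-lactamase reporter, 2,000/well, given compounds plus R1881 agonist and incubated 16 h at 37C. LiveBLAzer B/G FRET substrate then added for 2 h at room temperature before fluorescence reading.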

[18] = target: Androgen receptor (Homo sapiens) (UniProt P10275); experiment: qHTS assay to identify small molecule agonists of the androgen receptor (AR) signaling pathway (AID 743036; active = well fitted activation curve with a large enough effect in the signal ratio in the repeat runs, with a control signal flat, not every such curve was filed as active; the % refers to the signal ratio)
Summary of the method: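 In this Tox21 qHTS, 2,000 HEK293 AR-bla cells per well were incubated with compounds for 16 h at 37C and 5% CO2. Fluorescence intensity was recorded 2 h after adding LiveBLAzer B/G FRET substrate at room temperature.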

[19] = target: Androgen receptor (Homo sapiens) (UniProt P10275); experiment: qHTS assay to identify small molecule agonists of the androgen receptor (AR) signaling pathway using the MDA cell line (AID 743040; note: nearly all actives have a fitted effect of over 20% in size)
Summary of the method: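 MDA-kb2 breast carcinoma cells carrying MMTV-luciferase (responsive to AR and GR), plated 5 h then treated 16 h with compounds at 37C, 0% CO2. Read-out was ONE-Glo luminescence after 30 min at room temperature.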

[20] = target: Androgen receptor (Homo sapiens) (UniProt P10275); experiment: qHTS assay to identify small molecule antagonists of the androgen receptor (AR) signaling pathway using the MDA cell line (AID 743042; note: nearly all actives have a fitted effect of over 55% in size)
Summary of the method: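 MDA-kb2 breast carcinoma cells carrying MMTV-luciferase (AR/GR responsive) were co-treated with compounds and the agonist R1881 for 16 h at 37C. Inhibition read as ONE-Glo luminescence; CellTiter-Fluor fluorescence measured in parallel for cytotoxicity.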
% is set by controls: 0 for no effect and ±100 for the full control effect.

Sequence of Androgen receptor (Homo sapiens) (P10275 whole entry, looked up): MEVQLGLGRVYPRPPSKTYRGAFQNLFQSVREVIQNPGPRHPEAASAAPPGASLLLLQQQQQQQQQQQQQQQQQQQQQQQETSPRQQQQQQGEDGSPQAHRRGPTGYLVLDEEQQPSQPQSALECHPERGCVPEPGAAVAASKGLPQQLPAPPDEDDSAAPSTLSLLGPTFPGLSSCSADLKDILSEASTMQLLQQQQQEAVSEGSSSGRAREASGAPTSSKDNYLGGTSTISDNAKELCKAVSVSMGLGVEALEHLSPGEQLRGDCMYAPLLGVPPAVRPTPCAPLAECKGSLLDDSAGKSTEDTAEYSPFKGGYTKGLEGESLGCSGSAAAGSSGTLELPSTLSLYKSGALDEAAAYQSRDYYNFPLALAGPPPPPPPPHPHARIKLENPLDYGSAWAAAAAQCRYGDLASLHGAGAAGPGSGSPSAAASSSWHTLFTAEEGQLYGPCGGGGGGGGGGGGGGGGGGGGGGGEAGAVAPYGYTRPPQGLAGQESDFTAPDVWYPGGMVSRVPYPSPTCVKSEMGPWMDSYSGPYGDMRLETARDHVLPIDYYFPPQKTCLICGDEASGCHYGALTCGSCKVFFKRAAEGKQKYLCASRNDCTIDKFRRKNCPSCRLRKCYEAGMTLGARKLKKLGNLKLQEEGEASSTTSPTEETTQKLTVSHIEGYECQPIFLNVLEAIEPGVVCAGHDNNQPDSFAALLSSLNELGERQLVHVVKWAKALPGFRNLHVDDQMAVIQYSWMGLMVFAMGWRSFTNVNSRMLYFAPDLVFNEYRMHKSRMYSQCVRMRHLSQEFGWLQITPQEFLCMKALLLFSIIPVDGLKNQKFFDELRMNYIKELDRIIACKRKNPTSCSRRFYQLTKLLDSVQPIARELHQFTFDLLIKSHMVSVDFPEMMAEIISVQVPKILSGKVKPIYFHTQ
Sequence of Glucocorticoid receptor (Homo sapiens) (P04150 whole entry, looked up): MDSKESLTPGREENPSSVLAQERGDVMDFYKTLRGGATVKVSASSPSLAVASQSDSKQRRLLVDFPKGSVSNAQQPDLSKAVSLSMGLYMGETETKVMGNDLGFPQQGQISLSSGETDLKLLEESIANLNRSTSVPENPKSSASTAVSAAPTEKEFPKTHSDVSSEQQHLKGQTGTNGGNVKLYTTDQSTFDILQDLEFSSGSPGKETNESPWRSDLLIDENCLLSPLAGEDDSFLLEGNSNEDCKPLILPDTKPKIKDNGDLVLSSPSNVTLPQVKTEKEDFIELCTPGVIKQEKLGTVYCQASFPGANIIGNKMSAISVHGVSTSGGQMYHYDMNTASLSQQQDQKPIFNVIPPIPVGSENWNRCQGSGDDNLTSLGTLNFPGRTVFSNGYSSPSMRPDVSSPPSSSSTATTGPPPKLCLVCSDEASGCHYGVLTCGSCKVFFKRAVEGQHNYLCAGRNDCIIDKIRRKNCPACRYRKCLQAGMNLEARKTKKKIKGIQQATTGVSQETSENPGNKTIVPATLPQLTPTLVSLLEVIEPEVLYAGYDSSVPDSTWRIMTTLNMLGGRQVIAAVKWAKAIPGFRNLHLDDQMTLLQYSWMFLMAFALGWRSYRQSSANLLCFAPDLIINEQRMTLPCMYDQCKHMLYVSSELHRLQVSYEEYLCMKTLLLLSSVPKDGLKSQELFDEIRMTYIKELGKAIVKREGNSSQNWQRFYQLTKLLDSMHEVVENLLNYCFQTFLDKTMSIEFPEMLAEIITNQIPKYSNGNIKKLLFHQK

CCc1ccc(C=O)cc1
inactive: outcome [1] | outcome [2] | outcome [3] | outcome [4] | outcome [5] | outcome [6] | outcome [7] | outcome [8] | Potency [9] | outcome [10] | outcome [11] | Potency [12] | Potency [13] | Potency [14] | Potency [15] | Potency [16]

CCCN1C[C@H](CSC)C[C@@H]2c3cccc4[nH]cc(c34)C[C@H]21
inactive: outcome [1] | outcome [2] | outcome [3] | outcome [4] | outcome [5] | outcome [6] | outcome [7] | outcome [8] | Potency [9] | outcome [10] | outcome [11] | Potency [13] | Potency [15]

N[C@@H](CCC(=O)Nc1ccc([N+](=O)[O-])cc1)C(=O)O
inactive: outcome [1] | outcome [2] | outcome [3] | outcome [4] | outcome [5] | outcome [6] | outcome [7] | outcome [8] | Potency [9] | outcome [10] | outcome [11] | Potency [13] | Potency [14] | Potency [15] | Potency [17] | outcome [18] | outcome [19] | Potency [20]

O=P(O)(O)OP(=O)(O)O
inactive: outcome [1] | outcome [2] | outcome [3] | outcome [4] | outcome [5] | outcome [6] | outcome [7] | outcome [8] | Potency [9] | outcome [10] | outcome [11] | Potency [12] | Potency [13] | Potency [15] | Potency [16]

CC1COc2ccccc2N1 (centres undefined)
inactive: outcome [1] | outcome [2] | outcome [3] | outcome [4] | outcome [5] | outcome [6] | outcome [7] | outcome [8] | Potency [9] | outcome [10] | outcome [11] | Potency [13] | Potency [15] | Potency [16]

Cc1cc(Cl)c(C)cc1Cl
inactive: outcome [1] | outcome [2] | outcome [3] | outcome [4] | outcome [5] | outcome [6] | outcome [7] | outcome [8] | Potency [9] | outcome [10] | outcome [11] | Potency [13] | Potency [14] | Potency [15] | outcome [18] | outcome [19] | Potency [16] | Potency [20]

CC(=O)CCCCn1c(=O)c2c(ncn2C)n(C)c1=O
inactive: fluorescence, % of fluorescein [1] 0.0863% [at 18.6 µM] | fluorescence, % of fluorescent control [2] 0.0365% [at 18.6 µM] | activity change [3] 0.0172% [at 18.6 µM] | fluorescence, % of fluorescent control [4] 0.153% [at 18.6 µM] | fluorescence, % of Rose Bengal [5] -0.221% [at 18.6 µM] | fluorescence, % of fluorescent control [6] 0.0657% [at 18.6 µM] | fluorescence, % of fluorescein control [7] -0.0364% [at 18.6 µM] | fluorescence, % of fluorescent control [8] 0.0705% [at 18.6 µM] | Potency [9] | outcome [10] | outcome [11] | Potency [12] | Potency [13] | Potency [14] | Potency [16]

CCCCOC(=O)c1ccccc1
inactive: outcome [1] | outcome [2] | outcome [3] | outcome [4] | outcome [5] | outcome [6] | outcome [7] | outcome [8] | Potency [9] | outcome [10] | outcome [11] | Potency [12] | Potency [14] | Potency [15] | Potency [17] | outcome [19] | Potency [16] | Potency [20]

CC(C)(C)NC(N)=O
inactive: outcome [1] | outcome [2] | outcome [3] | outcome [4] | outcome [5] | outcome [6] | outcome [7] | outcome [8] | Potency [9] | outcome [10] | outcome [11] | Potency [12] | Potency [13] | Potency [15] | Potency [17] | outcome [19] | Potency [16] | Potency [20]

CCOC(=O)CC(=O)c1ccccc1
inactive: outcome [1] | outcome [2] | outcome [3] | outcome [4] | outcome [5] | outcome [6] | outcome [7] | outcome [8] | Potency [9] | outcome [10] | outcome [11] | Potency [12] | Potency [14] | Potency [15] | Potency [16]

CCCCCCN
inactive: outcome [1] | outcome [2] | outcome [3] | outcome [4] | outcome [5] | outcome [6] | outcome [7] | outcome [8] | Potency [9] | outcome [10] | outcome [11] | Potency [12] | Potency [13] | Potency [14] | Potency [15] | Potency [16]

O=C1c2ccccc2C(=O)N1CCl
inactive: outcome [1] | outcome [2] | outcome [3] | outcome [4] | outcome [5] | outcome [6] | outcome [7] | outcome [8] | Potency [9] | outcome [10] | outcome [11] | Potency [12] | Potency [15] | Potency [17] | outcome [18] | outcome [19] | Potency [16] | Potency [20]

ClCCCl
inactive: outcome [1] | outcome [2] | outcome [3] | outcome [4] | outcome [5] | outcome [6] | outcome [7] | outcome [8] | Potency [9] | outcome [10] | outcome [11] | Potency [12] | Potency [13] | Potency [15] | Potency [16]

COP(=O)(OC)OC(c1ccc(Cl)cc1)P(=O)(OC)OC (centres undefined)
inactive: outcome [1] | outcome [2] | outcome [3] | outcome [4] | outcome [5] | outcome [6] | outcome [7] | outcome [8] | Potency [9] | outcome [10] | outcome [11] | Potency [12] | Potency [15] | Potency [16]

C[C@@H](Oc1ccc(CNC(=O)c2cccnc2Oc2ccc3c(c2)OCO3)c(F)c1)C(=O)O
inactive: outcome [1] | outcome [2] | outcome [3] | outcome [4] | outcome [5] | outcome [6] | outcome [7] | outcome [8] | Potency [9] | outcome [10] | outcome [11] | Potency [12] | Potency [13] | Potency [14] | Potency [15] | Potency [16]
